Laboratory results published in PubChem BioAssay (NCI).
The panel holds about 83,000 compounds, 20% with a hit somewhere; the sample as a whole holds those more often.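 Testing used 96-well plates and a 48-hour single-concentration exposure. Example: -40 means 40% of the starting cells died.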 Active and inactive are the calls of the source. The calls were made as follows: active = growth percent below 10; inactive = the rest.

Assays:
Test in all cases: NCI-60 one-dose screen, 48 h (100 = growth as untreated, 0 = no growth, -100 = all killed)
Conditions in all cases: 10 µM unless noted
BT-549 breast = test system: BT-549 breast
SW-620 colon = test system: SW-620 colon
MCF7 breast = test system: MCF7 breast
HCT-116 colon = test system: HCT-116 colon
HCC-2998 colon = test system: HCC-2998 colon
KM12 colon = test system: KM12 colon
MDA-MB-435 melanoma = test system: MDA-MB-435 melanoma

Measured: growth

Cc1ccc(/C=C/c2nn3c(-c4ccco4)nnc3s2)cc1C
inactive: BT-549 breast 107% | SW-620 colon 98.5% | MCF7 breast 82.1% | HCT-116 colon 109% | HCC-2998 colon 108% | KM12 colon 110%

O=C1C2=C(C(=O)c3c(O)cccc31)C(c1ccco1)c1sc(=O)[nH]c1S2 (configuration not stated)
active: BT-549 breast -96.8% | MCF7 breast -14.2% | HCT-116 colon -2.88% | HCC-2998 colon 4.16%
inactive: SW-620 colon 13%

O=c1[nH]c2ccccc2cc1CSc1ccccc1Nc1nccc(-c2ccc(C(F)(F)F)cc2)n1
inactive: BT-549 breast 112% | SW-620 colon 68.1% | MCF7 breast 40.3% | HCT-116 colon 43.4% | HCC-2998 colon 90.4% | KM12 colon 79.3%

Nc1nc(N)c2c(n1)NC(c1ccc(F)cc1)CC(c1ccc(Nc3nc(NCCO)nc(Nc4ccc(Cl)cc4)n3)cc1)=N2 (configuration not stated)
inactive: BT-549 breast 42.7%
active: SW-620 colon -52.8% | MCF7 breast -66.5% | HCT-116 colon -67.4% | HCC-2998 colon -80.4% | KM12 colon -16.9%

O=C1Nc2ccc(Cl)cc2/C1=C/c1ccc(OCC(=O)c2ccc(Br)cc2)cc1
inactive: BT-549 breast 118% | SW-620 colon 89.9% | MCF7 breast 80.1% | HCT-116 colon 95.5% | HCC-2998 colon 99.5% | KM12 colon 59.1%

CCN1CCN(/C(=N\c2sc(-c3ccccc3)nc2-c2ccccc2)c2ccccc2)CC1
inactive: BT-549 breast 90.9% | SW-620 colon 84.9% | MCF7 breast 67.3% | HCT-116 colon 62.4% | HCC-2998 colon 77.1% | KM12 colon 59.8%

NS(=O)(=O)c1cccc(Nc2nc(SCC(=O)c3ccc(Cl)cc3)nc3ccccc23)c1
inactive: BT-549 breast 26.1% | SW-620 colon 79.3% | MCF7 breast 65.6% | HCT-116 colon 76.4% | HCC-2998 colon 112% | KM12 colon 71.7%

COc1cc(/C=C/C(=O)c2ccc(Cl)cc2)ccc1Oc1nc(NCCO)nc(N2CCOCC2)n1
inactive: BT-549 breast 100% | SW-620 colon 72.4% | MCF7 breast 67% | HCT-116 colon 93.1% | HCC-2998 colon 100% | KM12 colon 106%

COC(=O)C1CN(S(=O)(=O)/N=C2\NC(=O)NC2=C(Cl)Cl)C1
inactive: BT-549 breast 110% | SW-620 colon 114% | MCF7 breast 34.1% | HCT-116 colon 111% | HCC-2998 colon 121%
active: KM12 colon 8.89%

CCN1C(=S)N(c2ccccc2)C2NC(=O)N(/N=C/C=C/c3ccccc3OC)C21 (configuration not stated)
inactive: BT-549 breast 94.5% | SW-620 colon 90.4% | MCF7 breast 62.9% | HCT-116 colon 88% | HCC-2998 colon 130% | KM12 colon 88.3%

Clc1ccc2oc3c(OCCCn4ccnc4)c4ccccc4nc3c2c1
inactive: BT-549 breast 95.7% | SW-620 colon 36.1% | MCF7 breast 63.2% | HCT-116 colon 28.9% | HCC-2998 colon 72.1% | KM12 colon 55.8%

Cc1c(NC(=O)CSc2nc3sc4c(c3c(=O)n2-c2ccc(Cl)cc2)CCCC4)c(=O)n(-c2ccccc2)n1C
inactive: BT-549 breast 93.2% | SW-620 colon 90.6% | MCF7 breast 77.3% | HCT-116 colon 107% | HCC-2998 colon 110% | KM12 colon 98.7%

CN1C(=S)N(C)C2C1NN=C1SC(c3ccccc3)=CC(=O)N12 (configuration not stated)
inactive: BT-549 breast 98.1% | SW-620 colon 105% | MCF7 breast 96.1% | HCT-116 colon 98.8% | HCC-2998 colon 106% | KM12 colon 98.3%

CS(=O)(=O)c1ccc(-c2nc3ccccn3c2-c2nc3ccc([N+](=O)[O-])cc3[nH]2)cc1
inactive: BT-549 breast 122% | SW-620 colon 93.2% | MCF7 breast 85.2% | HCT-116 colon 97% | HCC-2998 colon 105% | KM12 colon 93.8%

[Cl][Ru].c1ccc(-c2cccc(-c3ccccn3)n2)nc1.c1ccc(-c2ccnc3c2ccc2c(-c4ccccc4)ccnc23)cc1
active: BT-549 breast 7.88% | MCF7 breast 9.54% | KM12 colon 8.28%
inactive: SW-620 colon 40.2% | HCT-116 colon 36.9% | HCC-2998 colon 31.3%

O=C1c2c(c3c4cc(Br)ccc4[nH]c3c3ccc4ccccc4c23)C(=O)N1CCO
inactive: BT-549 breast 105% | SW-620 colon 75.9% | MCF7 breast 34.3% | HCT-116 colon 84.2% | HCC-2998 colon 103%

[Cl][Ru].c1ccc(-c2cc(-c3ccccn3)nc(-c3ccccn3)c2)cc1.c1ccc(-c2ccnc3c2ccc2c(-c4ccccc4)ccnc23)cc1
active: MDA-MB-435 melanoma -62.2% | SW-620 colon -56.7% | MCF7 breast -28.2% | HCT-116 colon -79% | HCC-2998 colon -72.9% | KM12 colon -70.8%

Cc1[nH]nc2ncc(C#Cc3cncc(C(=O)Nc4ccc(CN5CCN(C)CC5)c(C(F)(F)F)c4)c3)cc12
active: SW-620 colon 4.05% | HCT-116 colon 8.54% | KM12 colon 8.98%
inactive: MDA-MB-435 melanoma 13.1% | MCF7 breast 43.8% | HCC-2998 colon 44.4%

O=C(c1ccc(O)cc1)C1[C@H](c2ccc(Cl)cc2)[C@@H](c2ccccc2)NC12C(=O)Nc1ccc(Cl)cc12 (some centres not stated)
active: MCF7 breast 9.87%
inactive: MDA-MB-435 melanoma 39.6% | SW-620 colon 40.5% | HCT-116 colon 14.5% | HCC-2998 colon 18% | KM12 colon 24.4%

N#Cc1nc(-c2ccccc2)oc1S(=O)(=O)N1CCN(CCc2ccccn2)CC1
inactive: MDA-MB-435 melanoma 22.9% | MCF7 breast 28% | HCT-116 colon 11.9% | HCC-2998 colon 114% | KM12 colon 84.1%
active: SW-620 colon -24.2%

C#Cc1nc(C2=C(C)C(=O)/C(=N/OC(C)=O)C2)cs1
inactive: MDA-MB-435 melanoma 94.8% | SW-620 colon 110% | MCF7 breast 68.4% | HCT-116 colon 78.4% | HCC-2998 colon 117% | KM12 colon 46.8%

Clc1ccc2c(NCCCN3CCOCC3)c3oc4ccccc4c3nc2c1
inactive: MDA-MB-435 melanoma 36% | SW-620 colon 21.8% | MCF7 breast 16.6% | HCT-116 colon 20.1% | HCC-2998 colon 50.4% | KM12 colon 32%

COc1ccc(-c2nc3ccc(-c4nnc(SCC(=O)Nc5ccc(C(C)=O)cc5)o4)cc3[nH]2)cc1
inactive: MDA-MB-435 melanoma 102% | SW-620 colon 103% | MCF7 breast 77.1% | HCT-116 colon 109% | HCC-2998 colon 111% | KM12 colon 105%

CC(=O)Oc1ccccc1C(=O)Nc1ccc(C(=O)/C=C/c2ccncc2)cc1
inactive: MDA-MB-435 melanoma 18.2% | HCC-2998 colon 13.3%
active: SW-620 colon 0.322% | MCF7 breast 2.69% | HCT-116 colon -72.5% | KM12 colon -31.9%
